Tau FP inhib: qHTS for Inhibitors of Tau Fibril Formation, Fluorescence Polarization; Potency, µM (titrated, usually from 57.7 µM), for inactives: top-dose activity, negative = inhibition, most hits filed as inhibitors; Microtubule-associated protein tau (Homo sapiens), P10636; 280,000 tested, 0.39% active; AID 1468, 2008; K18 P301L tau heparin fibrillization, Alexa594 FP, 6 h; also: nearly all actives have a fitted effect of over 55% in size
Target sequence (P10636 561-689 P618L limits assumed): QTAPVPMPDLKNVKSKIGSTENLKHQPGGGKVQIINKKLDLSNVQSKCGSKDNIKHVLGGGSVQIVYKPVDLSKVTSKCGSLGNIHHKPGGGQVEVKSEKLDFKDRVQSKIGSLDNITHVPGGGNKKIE
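Read-out: fluorescence polarization of Alexa 594-labeled tau (0.24 uM), 555 nm excitation, 632 nm emission. Mixtures held 15 uM unlabeled K18 P301L, compound and 20 uM heparin, pH 7 acetate buffer, incubated 6 hr at 37 C.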
KinaseGlo FLuc: Counterscreen for Luciferase (Kinase-Glo TM) Inhibition; Luciferin 4-monooxygenase (Photuris pensylvanica), Q27757; Kinase-Glo luciferase, ATP luminescence, 8 min; Potency, µM (highest dose often 38.3 µM), inactives show at the highest dose activity change, negative = inhibition, most hits filed as inhibitors; 200,000 tested, 0.28% active; AID 1379, 2008; also: nearly all actives have a fitted effect of over 60% in size
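Inhibition of Kinase-Glo luciferase light generation was assessed at 10 uM ATP in pH 7.2 imidazole buffer, with luminescence measured after eight minutes at ambient temperature.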
Tau fluor cs: Counterscreen qHTS for Inhibitors of Tau Fibril Formation, Fluorescence Polarization; tau K18 P301L Alexa594 fluorescence, heparin fibrillization; Potency, µM (doses to about 57.7 µM), inactives show at the top dose activity change, negative = decrease; 280,000 tested, 0.93% active; also: nearly all actives have a fitted effect of over 55% in size
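Human K18 P301L tau (15 uM unlabeled plus 0.24 uM Alexa 594-labeled, final) in 100 mM sodium acetate pH 7 was mixed with compound and 20 uM heparin and incubated 6 hr at 37 C.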
NPSR antag: qHTS Assay for Antagonists of the Neuropeptide S Receptor: cAMP Signal Transduction | Q6W5P4 | Potency, µM (doses to about 38.3 µM), for inactives: at the top dose activity change, negative = inhibition, usual class: inhibitors | CHO-NPSR cells, cAMP TR-FRET, antagonist mode | 220,000 tested, 1% active; also: nearly all actives have a fitted effect of over 50% in size
Target sequence (Q6W5P4 whole entry, looked up): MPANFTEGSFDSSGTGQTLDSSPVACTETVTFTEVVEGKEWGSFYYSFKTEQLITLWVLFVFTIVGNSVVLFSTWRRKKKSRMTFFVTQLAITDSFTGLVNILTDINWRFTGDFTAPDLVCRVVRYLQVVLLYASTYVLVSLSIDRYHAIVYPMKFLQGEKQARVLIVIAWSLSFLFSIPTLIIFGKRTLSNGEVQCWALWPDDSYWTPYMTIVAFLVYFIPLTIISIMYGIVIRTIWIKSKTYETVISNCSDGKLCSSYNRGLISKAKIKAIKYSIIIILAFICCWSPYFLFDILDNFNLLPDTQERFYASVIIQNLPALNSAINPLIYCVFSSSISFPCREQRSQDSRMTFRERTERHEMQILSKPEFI
Tau fibril ThT: qHTS for Inhibitors of Tau Fibril Formation, Thioflavin T Binding. Microtubule-associated protein tau (Homo sapiens), P10636. recombinant tau K18 P301L, heparin-induced fibrillization, ThT fluorescence. Potency, µM (highest dose often 57.4 µM), for the others: top-dose activity, negative = inhibition, hits mostly inhibitors. 270,000 tested, 2.1% active. AID 1460, 2008; also: nearly all actives have a fitted effect of over 55% in size
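ThT emission at 510 nm, taken 1 hr after adding 30 uM dye, quantifies aggregates formed when 20 uM heparin acts on human tau K18 P301L for 6 hr at 37 C.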
* marks the source's active call; other numbers are inactive results; ? = inconclusive; / = no result shown; [ ] = remark or other dose. An excerpt weighted towards active compounds, which were near 3.3% of everything screened. Calls follow the shape of the dose curve; as a rule, active = well fitted curve in the direction sought with a large enough effect; inconclusive = small, poorly fitted or top-dose-only effect, or another doubt; inactive = no such curve, though single readings can be large; an effect the other way counts as inactive or inconclusive. % is scaled to controls: 0 for no effect and ±100 for the full control effect; potency is read from the fitted curve at half-maximal effect.

SMILES	Tau FP inhib	KinaseGlo FLuc	Tau fluor cs	NPSR antag	Tau fibril ThT
O=C(Nc1ccc(-c2csc(Nc3cccc(C(F)(F)F)c3)n2)cc1)c1cc([N+](=O)[O-])cc(C(F)(F)F)c1	9%	/	3.5µM*[quencher]	10µM*	?
CCN(CC)c1cc(C)c2cc(NC(=O)c3ccccc3OC)ccc2n1	13%	-3%	?	-20%	?
O=C(Nc1cccc(-c2csc(Nc3cccc(C(F)(F)F)c3)n2)c1)c1ccccc1	-4%	/	8.9µM*[quencher]	-24%	?
CCOc1ccc(NCC(=O)N/N=C/C=C/c2ccccc2)cc1	5%	5%	?	-10%	11µM*
CCOC(=O)c1ccc(/C=C2/C=C(c3ccccc3)N(c3ccc(Cl)c(C(=O)O)c3)C2=O)cc1	-10%	-6%	8%	13µM*	16µM*
CC1(OC(=O)c2ccc(Cl)nc2)C(=O)C=C2C=C(c3ccc(C#N)cc3)OC=C2C1=O (stereo not drawn)	?	0%	?	/	25µM*
O=[N+]([O-])c1cccc(C2Nc3cccc4cccc(c34)N2)c1	0%	0%	?	-11%	?
CC(C)NC(=O)N1CCCC2(CCN(C(=O)c3csnn3)CC2)C1	/	-4%	/	/	/
COc1ccc(-c2nn(-c3ccccc3)cc2C2NC(=O)NC(C)=C2C(=O)OC(C)C)cc1Cl (stereo not drawn)	-1%	/	-11%	/	-2%
CSc1nc2ccc(NS(=O)(=O)c3ccccc3F)cc2s1	3%	3%	-11%	-2%	-5%
Cc1ccc(N=Cc2cc(Cc3ccccc3Cl)cc([N+](=O)[O-])c2O)c(O)c1	?	-9%	?	?	7.9µM*
O=C(O)Cc1nn(Cc2ccc(Cl)cc2)c(=O)c2ccccc12	-3%	1%	0%	3%	0%
COc1ccc(N2CCN(C(=O)Cn3c(-c4cccs4)cc4ccccc43)CC2)cc1	4%	/	?	/	?
Cc1ccnc(NC(=O)c2cc3ccccc3oc2=O)c1	0%	11µM*	-2%	5%	-8%
CN(C)c1ccc(/C=N/NC(=O)c2cc(-c3ccc4c(c3)OCO4)n[nH]2)cc1	11%	/	?	14%	2.5µM*
COc1cc(C(=O)Nc2ccc(N(C)C)cc2)cc(OC)c1OC	10%	/	-17%	-20%[46.1 µM]	16µM*
COc1ccc(N/N=C(\C=N\O)C(=O)c2ccc(OC)cc2)cc1	16%	-2%	?	?	13µM*
CCC(=O)N[C@@H]1Cc2ccccc2[C@@H](c2ccccc2)C1	3%	-3%	-10%	/	-8%
O=S(=O)(Nc1cccc(-c2ccc(N3CCCCC3)nn2)c1)c1cccs1	-2%	/	-9%	/	-3%
CNc1nc(N/N=C/c2ccc([N+](=O)[O-])cc2)nc(Nc2ccccc2)n1	-7%	-1%	16µM*[quencher]	-38%	4µM*
CC(=O)Nc1ccc(NC(=O)c2ccc3c(c2)NC(=O)c2ccccc2S3)cc1	-3%	/	?	/	?
CCOc1ccc(S(=O)(=O)N(CC(=O)Nc2cccnc2)c2ccccc2)cc1	-6%	/	-19%	/	-2%
Cc1nc2c(cnn2-c2ccccc2Cl)c(=O)n1-c1ccc(N2CCC(C)CC2)cc1	9%	16%	-17%	13µM*	-14%
CCN1CCc2c(sc(-n3cccc3)c2C(CCC(C)C)NC(=O)NCCC(=O)OC)C1 (stereo not drawn)	-13%	/	-6%	/	-11%
COc1cc(C(=O)Nc2ccc(S(=O)(=O)N(C)c3ccccc3)cc2)cc(OC)c1OC	?	2%	?	-11%	-7%
SMILES	Tau FP inhib	KinaseGlo FLuc	Tau fluor cs	NPSR antag	Tau fibril ThT
O=C(NC1CC(=O)N(c2ccc(F)cc2)C1)C1CC1 (stereo not drawn)	-10%	/	-6%	/	2%
C/C(=N\Nc1nc2ccccc2s1)c1ccc(Br)s1	?	/	11µM*[quencher]	?	?
COc1cccc(Oc2cn[nH]c2-c2ccc(OC)cc2O)c1	-11%	-1%	14µM*[quencher]	?	-11%
CN(C)c1nc(Nc2ccccc2)nc(N(C)C)n1	0%	-2%	-21%	-1%[46.1 µM]	-17%
O=C(CS(=O)(=O)c1cccc2nsnc12)N1CCN(c2cccc(C(F)(F)F)c2)CC1	0%	/	-29%	/	-15%
Cc1cc(/C=N/n2cnnc2)c(C)n1-c1ccc(OCc2ccc(Cl)cc2)cc1	3%	-1%	-29%	10µM*	?
Cc1nc2ccccc2nc1N/N=C/c1ccc(O)cc1	12%	/	?	6%[7.67 µM]	14µM*
CCOc1cc(/C=C/c2ccc3cccc([N+](=O)[O-])c3n2)ccc1OCC(=O)N(C)C	5%	-1%	-24%	-27%	7.1µM*
Nc1c(S(=O)(=O)c2ccccc2)c2nc3ccccc3nc2n1/N=C/c1ccco1	-8%	-4%	?	?	28µM*
O=C(CSc1nc(-c2ccccc2)nc2c1CCCC2)c1ccc(F)cc1	-12%	/	-9%	/	-3%
COc1ccc(C(=O)O/N=C(/C)c2cccs2)cc1	-10%	13µM*	-20%	-10%[46.1 µM]	?
CC(C)NC(=S)N/N=C/c1ccc(C(C)(C)C)cc1	5%	-2%	-23%	-29%	?
O=C1/C(=C\c2ccco2)SC(=S)N1c1ccccc1	?	0%	?	-19%	25µM*
N#C/C(=C\c1ccco1)C(=O)NCc1ccccc1	1%	-1%	8%	-3%	17%
CCOC(=O)C1CCCN(c2ccc(NC(=O)c3snc4c(=O)[nH]cnc34)cc2)C1 (stereo not drawn)	12%	-2%	-27%	16µM*	2.8µM*
O=C(Nc1ccc(N2CCCCC2)c(Cl)c1)c1ccc2c(c1)OCCO2	12%	-3%	14µM*[quencher]	-23%[46.1 µM]	?
Fc1ccc(-c2noc3ncnc(Nc4ccc(F)cc4F)c23)cc1	-10%	/	-24%	/	-7%
Cc1c(C)n(Cc2ccccc2)c2ccc(C(=O)NCCc3ccccc3Cl)cc12	-5%	/	-19%	/	-1%
CCOC(=O)c1c(NC(C)=O)sc2c1CCC(C=O)=C2Sc1ccccc1	?	-2%	?	?	14µM*
COc1ccc(-c2cc(C3CCN(C(=O)OC(C)(C)C)CC3)[nH]n2)cc1	-6%	5%	-16%	35%	-14%
CN(C)c1nc(C=C(C#N)C#N)c(Cl)n1-c1ccc(F)cc1	?	8%	-29%	-28%	14µM*
Cc1cc(C)c(O)c(Cc2cccc(Cc3cc(C)cc(C)c3O)c2O)c1	/	-4%[7.66 µM]	/	/	/
COc1ccc(C(=O)C2CCCN(C(=O)CCc3scnc3C)C2)c(C)c1 (stereo not drawn)	-49%	-8%	-30%	21%	28µM*
